From PubChem
HT1080NT lethal = kills 2HG-producing HT-1080-NT fibrosarcoma cells | HT-1080-NT fibrosarcoma viability, CellTiter-Glo ATP luminescence, 48 h | Potency, µM (doses to about 46.1 µM), hits mostly cytotoxic | 360,000 tested, 1.6% active | AID 686970;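 also: NT is the 2HG producing partner of a matched IDH1 knockdown line; nearly all actives have a fitted effect of over 55% in size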
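Compounds were tested in concentration-response format on HT-1080-NT cells for 48 hours at 37 degrees C. Cell viability came from CellTiter-Glo luminescence; curves were classified by r2, response magnitude and activity.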
HT1080 IDH1KD tx = kills HT-1080 cells with IDH1 knockdown. HT-1080 IDH1 knockdown viability, ATP luminescence, 48 h. Potency, µM (series often up to 46.1 µM), actives largely listed as cytotoxic. 360,000 tested, 2% active. AID 686971
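After a 2 h attachment period, IDH1KD HT-1080 cells took pin-transferred compound for 48 h at 37 °C; ATP-based luminescence after 10 min room-temperature reagent incubation reported viability.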
MCF10A rerep = induces DNA re-replication in MCF 10a normal breast cells; MCF 10A DNA re-replication, Hoechst nuclear intensity, 48 h; 350,000 tested, 2.9% active; Potency, µM (titrated, usually from 46.1 µM), actives largely listed as activators; also: nearly all actives have a fitted effect of over 50% in size
SW480 rerep = inducers of DNA re-replication in SW480 colon cancer cells. SW480 DNA re-replication, Hoechst DNA content imaging, 48 h. AID 624297. Potency, µM (doses to about 46.1 µM), hits mostly activators. 340,000 tested, 1.8% active; also: nearly all actives have a fitted effect of over 55% in size
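Quantitative HTS format with DMSO vehicle controls; 48 hr drug incubation at 37 C, then 40 min Hoechst staining and scanning imager measurement at 405 nm excitation.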
KB-V1 cytotox = kills drug-selected multidrug resistant KB-V1 cells. Potency, µM (highest dose often 46.1 µM), hits mostly cytotoxic. 400,000 tested, 3.4% active. KB-V1 MDR cells viability, CellTiter-Glo, 72 h. AID 1347076; also: nearly all actives have a fitted effect of over 60% in size
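qHTS viability screen in drug-selected KB-V1 MDR cells: 72 h compound treatment at 37 degrees C, ATP luminescence end point.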
KB-3-1 tox = KB-3-1 parental cell cytotoxicity; AID 1347075; 400,000 tested, 1.4% active; KB-3-1 viability, CellTiter-Glo ATP luminescence, 72 h; Potency, µM (series often up to 46.1 µM), hits mostly cytotoxic; also: nearly all actives have a fitted effect of over 60% in size
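Cells are dispensed, compounds pinned in, plates held at 37 °C for 72 h, then CellTiter-Glo is added and luminescence read after 10 minutes. Cell line: parental KB-3-1 in phenol-red-free DMEM, 10% FBS.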
A number is an active result; - = inactive; ? = inconclusive; . = no result given. Compounds with a hit are over-represented: about 7.9% of the library has one in this group of screens. Calls follow the shape of the dose curve; as a rule, active = well fitted curve in the direction sought with a large enough effect; inconclusive = small, poorly fitted or top-dose-only effect, or another doubt; inactive = no such curve, though single readings can be large; an effect the other way counts as inactive or inconclusive.

SMILES | HT1080NT lethal | HT1080 IDH1KD tx | MCF10A rerep | SW480 rerep | KB-V1 cytotox | KB-3-1 tox
C=Cc1ccc(COc2ccc3oc(-c4ccccc4)c(C(=O)OCC)c3c2)cc1 | . | . | . | . | - | -
COc1ccccc1C(=O)NCC(=O)N/N=C/c1cc(Br)ccc1OC(=O)/C=C\c1ccco1 | ? | - | 16µM | ? | ? | -
Cc1ccc(-n2nnnc2-c2cnoc2-c2cccc(F)c2)cc1 | - | - | ? | - | - | -
Cc1cccc(N2CCN(C(=O)CCCn3c(=S)[nH]c4cc5c(cc4c3=O)OCO5)CC2)c1C | - | - | - | - | 3.7µM | -
Cc1sc2ncn(CC(=O)N3CCN(c4ccccc4)CC3)c(=O)c2c1S(=O)(=O)N1CCN(c2ncccn2)CC1 | . | . | . | . | - | -
C[C@@H]1CN([C@H](C)CO)C(=O)c2cc(NC(=O)Cc3ccccc3)ccc2O[C@H]1CN(C)Cc1ccc(Oc2ccccc2)cc1 | ? | ? | 16.4µM | ? | ? | ?
Cc1cc(C)nc(/N=C(\N)Nc2cccc(OCc3ccccc3)c2)n1 | ? | ? | 13µM | ? | 5.8µM | ?
CC(=O)Nc1ccc(-c2cc(C(=O)O)c3c(-c4ccccc4)[nH]nc3n2)cc1 | . | . | . | . | - | -
O=C1c2cccc3c([N+](=O)[O-])ccc(c23)C(=O)N1c1nccs1 | 8.9µM | 2.2µM | 7.3µM | 7.3µM | ? | ?
COc1cc(/C=C/C(=O)OCC(=O)N2CC(C)OC(C)C2)ccc1OCC#N (stereo not given) | - | - | . | . | - | -
C/C(=N\NC(=S)Nc1cc(S(=O)(=O)N2CCOCC2)ccc1Cl)c1ccccc1F | - | ? | ? | ? | 3.7µM | ?
O=C(Nc1cnn(Cc2ccc(F)cc2)c1)c1cnccn1 | - | - | ? | - | - | -
Cc1ccc(NC(=O)C(=O)NCCN2CCN(Cc3ccc([N+](=O)[O-])cc3)CC2)cc1 | - | - | - | ? | 2.9µM | -
Cc1[nH]n(-c2ccccc2)c(=O)c1/C=N/NC(=O)c1ccccc1F | ? | ? | ? | 2.3µM | - | ?
CCOC(=O)CN1C(=O)Nc2ccc(Br)cc2C1c1ccccc1 (stereo not given) | - | - | - | - | - | -
Cc1nc2ccccc2n1CCc1nc2c3ccccc3nc(SCc3ccc(F)cc3)n2n1 | . | . | . | . | - | -
O=C(Nc1cccc(Cl)c1)C1C2CCC3C(CCC21)C3(Cl)Cl (stereo not given) | ? | ? | - | - | 21µM | ?
COc1cc2sc3ccc(-c4ccc(CN5CCOCC5)cc4)cc3c(=O)c2cc1OC | - | - | 6.5µM | - | 13µM | ?
Cc1ccc(/C=N/NC(=O)C2COc3ccccc3O2)s1 (stereo not given) | ? | 1.8µM | 1.8µM | 2.8µM | ? | 2.1µM
CCOc1cc(-c2cc(-c3ccc(C)o3)nc(N)c2C#N)ccc1O | ? | ? | ? | ? | 23µM | ?
Cc1cc(/C=C\c2ccc3cc(N(C)C)ccc3[n+]2C)c(C)n1-c1ccccc1 | 0.92µM | 1.5µM | - | - | ? | 4.6µM
COc1ccc(OC)c(C(=O)/C=C/c2cccnc2)c1 | 20.6µM | ? | 11.6µM | 20.6µM | ? | ?
COc1ccc2oc(C)c(C(N)=O)c2c1 | - | - | - | - | - | -
CCOc1ccc(CN(C)CC(O)COC(c2ccc(OC)cc2)c2ccc(OC)cc2)cc1 (stereo not given) | 16µM | ? | 18µM | ? | ? | ?
Fc1cccc(Cl)c1CNCc1cccnc1 | - | - | - | - | - | -
SMILES | HT1080NT lethal | HT1080 IDH1KD tx | MCF10A rerep | SW480 rerep | KB-V1 cytotox | KB-3-1 tox
O=C1CSC2(C(=O)N(Cc3ccccc3F)c3ccccc32)N1c1ccc(F)cc1 (stereo not given) | . | . | . | . | 16µM | ?
Cc1cc(C)cc(NC(=O)CN2CCCN(S(=O)(=O)c3ccc(Br)s3)CC2)c1 | - | ? | - | - | 2.9µM | ?
COc1ccc(C(=O)NC2CC(=O)N(c3ccc4c(c3)OCCO4)C2)cc1 (stereo not given) | . | . | . | . | - | -
COc1cc(/C=N/O)c(Br)cc1OCC(=O)Nc1ccccc1C | - | - | - | ? | 8.2µM | -
CCOC(=O)CCc1c(C)c2cc3c(c(C)c2oc1=O)OCN(CCc1ccccc1OC)C3 | . | . | . | . | ? | -
Nc1ccc(NC(=O)c2cccc(C(=O)Nc3ccc(N)cc3Cl)c2)c(Cl)c1 | ? | 16µM | ? | ? | ? | ?
O=C(CCN1CCCCCC1)c1ccccc1 | - | - | - | - | - | -
Clc1ccc(-c2cn(-c3ccccc3)c3[n+]2CCS3)cc1 | - | - | - | - | - | 13µM
CCOc1cc(C2NN=C(c3ccc(C)cc3)S2)ccc1O (stereo not given) | - | - | 18µM | - | ? | -
CCOc1ccc(/C=N/NC(=O)c2ccccc2C)cc1CN1CC2CC(C1)c1cccc(=O)n1C2 (stereo not given) | - | - | - | - | - | -
CCCNC(=S)N(Cc1ccccc1)Cc1nc2ccccc2c(=O)[nH]1 | - | - | - | - | 5.2µM | ?
CCc1ccc(NC(=S)NC2CC3CCCC(C2)N3Cc2cccs2)cc1 (stereo not given) | ? | ? | - | 15µM | 18µM | -
CNc1nc2cc([N+](=O)[O-])c([N+](=O)[O-])cc2nc1NC | 3.3µM | 3.3µM | - | - | - | 8.2µM
NC(=O)c1ccc(N=Cc2ccc([N+](=O)[O-])s2)cc1 | ? | - | 14.6µM | 3.26µM | ? | ?
COc1ccc(OC)c(/C=C/c2ccccc2)c1 | . | . | . | . | - | ?
C[C@@]12C(=O)Nc3ccc(Cl)cc3C(=O)N1[C@H]1c3ccccc3OC[C@@H]1[C@@H]2c1ccccc1 | - | - | ? | - | - | ?
CCCCc1c(-c2ccccc2Br)ncn1CCc1ccccc1OC | ? | ? | . | . | 14.6µM | ?
Nc1cccnc1S(=O)(=O)c1ccccc1 | - | - | - | - | ? | -
CCN(CC)CCn1c(=N)n(CC(=O)c2ccc(Br)s2)c2ccccc21 | 23.1µM | 23.1µM | - | - | ? | ?
Cc1ccc(OCCN2CCN(c3ncnc4sc(C)c(C)c34)CC2)cc1 | - | - | 23µM | ? | - | ?
CCC1CCCCN1C(=O)c1cc(COc2ccc3ncccc3c2)on1 (stereo not given) | - | ? | - | - | 1.6µM | 4.1µM
OCCN1CCN(CC/C=C2/c3ccccc3Sc3ccc(C(F)(F)F)cc32)CC1 | 21µM | 21µM | ? | ? | - | -
Clc1ccccc1Cn1nnc2c(NCC3CC3)ncnc21 | - | - | - | - | ? | ?
Cc1ccc(NC(=O)C(=O)NCCCN2CCCC2=O)cc1 | - | - | - | - | - | -
Cc1cccc(Cl)c1OCCCCn1ccnc1 | ? | ? | - | - | 21µM | -
O=C(Nc1ccccc1O)c1cc(S(=O)(=O)N2CCOCC2)c(Cl)cc1Cl | ? | - | ? | ? | 2.9µM | -
Brc1cccc(/C=N\n2cnnc2)c1 | - | - | - | - | ? | -
COc1ccc(-c2sc3ccc(N4CCOCC4)cc3c2C#Cc2ccsc2)cc1 | - | - | ? | - | - | -
